Reference: PubChem BioAssay (NCI)
This is part of a sample that, as a whole, favours compounds with a hit. Of some 83,000 tested, about 20% had one in any assay.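 The test compound was applied at a single concentration to cells in 96-well plates for 48 hours, and percent growth was recorded.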 Active and inactive are the calls of the source. How the source made its calls: active means growth percent below 10; inactive means the rest.

Tested on: MDA-MB-468 breast
Test: NCI-60 one-dose screen, 48 h (100 = growth as untreated, 0 = no growth, -100 = all killed)
Details: 10 µM unless noted

Row | Compound | growth
1 | CN(C)CCCOc1c(Br)cc(/C=C/C(=O)N(C)CCc2cc(Br)c(OCCCN(C)C)c(Br)c2)cc1Br | 91.4% (inactive)
2 | Cc1ccccc1-n1nnc(C(=O)Nc2ccc(-c3ccccc3)cn2)c1C | 4.89% [50 µM] (active)
3 | O=[N+]([O-])c1ccc(-c2nc(N3CCOCC3)c3c4c(sc3n2)CCCC4)cc1 | 94.8% (inactive)
4 | CCCCOc1nc2c(C)cccc2cc1-c1cc(-c2ccc(Cl)cc2)nc(-c2ccc(Cl)cc2)c1 | 102% (inactive)
5 | COc1cc(NC(C)CCCN)c2ncccc2c1Oc1ccc(Cl)cc1 (stereo not given) | 58.6% (inactive)
6 | CC1(C)NC(=S)NC1=O | 109% (inactive)
7 | CCCCCCc1nc2nc(Cl)c(Cl)nc2[nH]1 | 31.1% (inactive)
8 | CC(C)c1ccc(Cn2ccc3c4c(N)nc(NC5CC5)nc4ccc32)cc1 | -76% (active)
9 | C#CCOc1ccc2ncnc(Nc3cccc(CNC(=O)CCl)c3)c2c1 | -3.41% [8.25 µM] (active)
10 | COc1ccc(C(=O)N2c3ccccc3Sc3ccccc32)c(OC)c1 | 0.159% (active)
11 | O=C(O)CNC(=O)C1(N2C(=O)c3ccccc3C2=O)CCCC1 | 98.1% (inactive)
12 | CCC(NC(c1cc2cccc3ccc4cccc1c4c32)c1nnnn1C(C)(C)C)C1CCCCC1 (stereo not given) | 7.35% (active)
13 | Oc1ccc(Br)cc1/C=N/NC(=S)NC12CC3CC(CC(C3)C1)C2 | 46.8% (inactive)
14 | CN(C)c1ccc(/C=N/Nc2nc(N/N=C/c3ccc(N(C)C)cc3)nc(N3CCOCC3)n2)cc1 | 97.8% (inactive)
15 | C=C(C)[C@@H]1CC[C@]2(C(=O)N3CCN(C)CC3)CC[C@]3(C)[C@H](CC[C@@H]4[C@@]5(C)CC(CCCNC(C)=O)(CCCNC(C)=O)[C@H](OC(C)=O)C(C)(C)[C@@H]5CC[C@]43C)[C@@H]12 | 99.2% (inactive)
16 | C=C1C(=O)O[C@H]2[C@H]1CC/C(COC(=O)C(=O)c1c[nH]c3ccccc13)=C\CC[C@@]1(C)O[C@@H]21 | -59.8% (active)
17 | S=C(S)N1CCCC1 | 111% (inactive)
18 | O=C(NO)c1ccc(NCc2csc3ccccc23)cc1 | 76.9% (inactive)
19 | CCN1C(=O)N(CC)C2C1NC(=O)N2/N=C/C=C/c1ccccc1 (stereo not given) | 19.5% (inactive)
20 | CCC(C)C1NC(=O)C(CCNCS(=O)(=O)O)NC(=O)C(NC(=O)C(CCNCS(=O)(=O)O)NC(=O)C(NC(=O)C(CCNCS(=O)(=O)O)NC(=O)CCCCC(C)C)C(C)O)CCNC(=O)C(C(C)O)NC(=O)C(CCNCS(=O)(=O)O)NC(=O)C(CCNCS(=O)(=O)O)NC(=O)C(C(C)CC)NC1=O (stereo not given) | 16% (inactive)

Row | Compound | growth
21 | O=S(=O)(O)c1ccc(O)c2ccccc12 | 104% (inactive)
22 | CCCCC[C@H](O)C/C=C1/C(=O)C=C[C@@H]1C/C=C\CCCC(=O)OC | 64.6% (inactive)
23 | Cc1cc2nc(C(Cl)Cl)nc(-c3ccc(S(=O)(=O)N(C)C)cc3)n2n1 | -20.2% (active)
24 | C=C(C)[C@@H]1CC[C@]2(CNCCO)CC[C@]3(C)[C@H](CC[C@@H]4[C@@]5(C)CCC(N)[C@@](C)(CO)[C@@H]5CC[C@]43C)[C@@H]12 (stereo not given in full) | -86.8% (active)
25 | Cc1cc2nc(CO)[nH]c2cc1C | 135% (inactive)
26 | COc1ccc(CNCCCN2C(=O)c3ccc4c5c(ccc(c35)C2=O)C(=O)N(CCCNCc2ccc(OC)c(OC)c2OC)C4=O)c(OC)c1OC | -94.8% (active)
27 | CCN(CC)c1ccc(NC(C(=O)c2ccccc2)c2ccccc2)cc1 (stereo not given) | 1.41% (active)
28 | O=C(NCc1ccco1)C1CCN(S(=O)(=O)c2ccc(Cl)cc2)CC1 | 56.2% (inactive)
29 | CC(=O)Oc1cc2cnc3c4cc(OC(C)=O)c(OC(C)=O)cc4ccc3c2cc1OC(C)=O | -7.77% (active)
30 | C#C[C@]1(O)CC[C@H]2[C@@H]3CC=C4c5sc(Nc6ccccc6)nc5CC[C@]4(C)[C@H]3CC[C@@]21C | 7.27% (active)
31 | Cc1cc(C)c2c(Nc3ncnc4c3sc3nc(C)cc(C)c34)n[nH]c2n1 | 92.2% (inactive)
32 | COc1cc(-c2ncn(/C=C\C(=O)OC(C)C)n2)cc(C(F)(F)F)c1 | -40.6% (active)
33 | CC/C=C1/C(=O)C=C[C@@H]1C/C=C\CCCC(=O)OC | 77.6% (inactive)
34 | CC(C)c1ncc(CO)n1Cc1c(Cl)cccc1Cl | 97.5% (inactive)
35 | CN(C)c1ccc(/C=C2\C=C(c3nc4ccccc4s3)OC2=O)cc1 | 79.8% (inactive)
36 | Cc1cc(O)c(C2=NN(c3ccc(S(N)(=O)=O)cc3)C(/C=C/c3ccccc3)C2)cc1Cl (stereo not given) | 43.3% (inactive)
37 | Cc1cc(C)n(C(=O)c2nn(-c3ccc(Cl)cc3)cc2O)n1 | 64.6% (inactive)
38 | O=C(CCCSc1nc(-c2ccccc2)cc(-c2ccccc2)n1)NO | -38% (active)
39 | CCNCCNc1cc(-c2ccc(Cl)c(Cl)c2)c(C#N)c2nc3ccccc3n12 | -80.9% (active)
40 | O=c1[nH]c(=S)[nH]n1C(=S)n1[nH]c(=S)[nH]c1=O | 92.5% (inactive)
